# The campaign covered roughly 4,100 compounds. About 1,600 (39%) were called active. About 25% were inconclusive and are not listed. Some of the results follow. Values without a mark were called inactive. Calls come from the whole dose curve; as a rule, active = well fitted inhibition curve with a large enough effect; inconclusive = small, poorly fitted or top-dose-only effect; inactive = no such curve, though single readings can be large or run the other way.
# Test: qHTS Validation assay for Inhibitors of Plasmodium falciparum Dd2 growth in vitro; note: nearly all actives have a fitted effect of over 70% in size
# Details: P. falciparum Dd2 in RBCs, SYBR Green growth, 72 h; series mostly up to 28.7 µM; activity change, negative = inhibition: at the top concentration
# Summary of the method: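 P. falciparum Dd2-infected red blood cells (2.5% hematocrit, 0.3% parasitemia) grown 72 h at 37 °C under 5% O2 with compounds in a titration, 29 uM to 0.5 nM final. Growth read as SYBR Green-1 fluorescence after ~16 h lysis; artesunate 300 nM as positive control.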
# % is set by controls: 0 for no effect and ±100 for the full control effect; potency is the fitted concentration of half-maximal effect.
SMILES,"activity change, negative = inhibition",Potency
CCCN(CCC)CCCNc1ccc(C(=O)Nc2cccc(OC)c2)cc1[N+](=O)[O-],,5.96 µM (active)
Cc1ccc(S(=O)(=O)N(C)CC2CCOCC2)c(C)c1,48.2%,
Cc1ccc(-n2c(C)cc(C(=O)OCC(=O)N(C)C3CCS(=O)(=O)C3)c2C)cc1 (stereo unspecified),,4.73 µM (active)
COc1ccc(OC)c(CNC(=O)C2CCN(c3ncnc4c3nc3n4CCCCC3)CC2)c1,0%,
COc1cccc(CNc2ccc3c(c2)nc(C)n3C)c1OC,33.3%,
COC1CN(c2ccc(C)cc2)C12CCN(C(=O)CCc1nc3ccccc3s1)CC2 (stereo unspecified),,10.6 µM (active)
O=c1cc(-c2ccccc2)c2ccc3c(c2o1)CN(Cc1ccccc1)CO3,,2.66 µM (active)
CNC(=O)[C@H]1C[C@H](Oc2ccccc2)CN1Cc1c[nH]c2ccc(OC)cc12,-11.3%,
O=C1CC2(CCN(Cc3cccs3)CC2)Oc2cc(Cl)ccc21,,5.31 µM (active)
CCCN1C(CC(C)C)=NS(=O)(=O)c2cc(NC(=O)c3cccs3)ccc21,,0.335 µM (active)
Cc1nn(-c2ccccc2)nc1-c1nnc(-c2ccc(C(F)(F)F)cc2)o1,24.1%,
CCn1ccc2sc(C)c(C(=O)N3CCC(Cc4ccccc4)CC3)c2c1=O,1.55%,
CC(=O)N1CCC(C2CCN(Cc3cc(Cl)ccc3F)C2)CC1 (stereo unspecified),-23.3%,
COc1ccc(C(=O)Nc2ccc(-c3nc4ncccc4o3)cc2)cc1,-23.5%,
O=C(Nc1ccc(C2=NCCN2)cc1)c1ccc(C(=O)Nc2ccc(C3=NCCN3)cc2)c([N+](=O)[O-])c1,,0.237 µM (active)
CCN(CC)C(=O)Cn1c(=O)n(-c2ccc(Cl)cc2)c(=O)c2c3c(sc21)CCCCC3,18.7%,
CCn1cnnc1CC1CCN(C(=O)C2CC2)CC1,15.8%,
O=C1N(c2ccccc2C(F)(F)F)O[C@@]1(c1ccccc1)C1CCCCC1,,5.31 µM (active)
O=C(c1ccsc1)N1CCN(c2nnc3ccc(C(F)(F)F)cn23)CC1,-20.5%,
COc1ccc(CN2C(=O)C(NC(=O)c3ccccc3C)(C(F)(F)F)N=C2c2ccccc2)cc1 (stereo unspecified),14.3%,
CCN(CC)C(=O)C(C)[C@@H]1CC[C@@]2(C)CC[C@H](NC(=O)c3cnccn3)[C@@H](C)[C@@H]2[C@H]1O (stereo partly specified),-37% [at 43.1 µM],
O=C1COc2ccc(-c3ccsc3)nc2CN1,40.8% [at 57.5 µM],
Cn1c(=S)c2[nH]c(SCCN3CCCC3)nc2n(C)c1=O,-13.5%,

SMILES,"activity change, negative = inhibition",Potency
COc1cc2nc(N3CCN(c4cc(C)ccc4C)CC3)nc(N)c2cc1OC,,6.68 µM (active)
Cc1ccc(CSC2=Nc3ccccc3C3=NC(CC(=O)NCc4ccco4)C(=O)N23)cc1 (stereo unspecified),,6.68 µM (active)
COc1cc2c(cc1OC)CN(c1ccc3ccccc3n1)CC2,-25.5%,
CC(C)n1nc(OC(C)(C)C(=O)NCCc2cccnc2)c2cc(CN3CCOCC3)ccc21,-3.54%,
Cc1ccc(NC(=O)c2c(C)oc3ccc(O)c(CN4CCCCCC4)c23)c(C)c1,,4.73 µM (active)
Cc1cccc(CN2CCCC(O)(CNCc3ncccc3C)C2=O)c1 (stereo unspecified),,16.8 µM (active)
COc1ccccc1CN1CCC(CNC(=O)c2cnn(-c3ccc(Cl)cc3)c2C2CCN(C(=O)OC(C)(C)C)CC2)CC1,,2.66 µM (active)
COc1cccc(CC(=O)N2CCCC(CN3CCCC3)CC2)c1 (stereo unspecified),,15 µM (active)
CC(C)(C)c1ccc(CN(Cc2ccccc2)C(c2ccccn2)c2nnnn2C(C)(C)C)cc1 (stereo unspecified),,4.73 µM (active)
COc1ccc(-c2noc([C@@H]3CCCN3C(=O)Cc3ccccc3Cl)n2)cc1,-6.35%,
CCc1c(C)c2ccc(O)c(CN3CCN(c4ccccc4)CC3)c2oc1=O,,2.37 µM (active)
COc1ccc(-n2nc(C(=O)NCCc3ccc(OC)c(OC)c3)c3c4ccccc4n(C)c3c2=O)cc1Cl,,2.99 µM (active)
CCOC(=O)c1c(C)n(-c2ccc(F)cc2)c2ccc(O)cc12,,6.68 µM (active)
Cc1cn2nc(C(=O)Nc3ccc4c(c3)OCCO4)cc2c(N(C)Cc2ccccc2)n1,-6.41%,
CCc1ccc(Oc2c(C(F)(F)F)oc3c(CN4CCCC(C)C4)c(O)ccc3c2=O)cc1 (stereo unspecified),,1.33 µM (active)
COCC(=O)N1CCC2(CC1)CCN(Cc1cccs1)c1ccccc1O2,-11.4%,
COc1ccc(-n2nc3n(c2=O)CCN(C(=O)c2ccc(Cl)cc2)C3)cc1,-20.5%,
COc1ccc2[nH]c(C)c(CCN(Cc3cccs3)C(=S)Nc3ccc(F)cc3)c2c1,,4.22 µM (active)
COc1ccc(CC(=O)NCc2ccccn2)cc1OC,,7.5 µM (active)
COC(CSc1nc(N)c2c3c(sc2n1)CN(C)CC3)OC,3.33%,
O=C(N[C@H]1CCOC[C@H]1C1CCOCC1)c1ccccc1-c1ccccc1,46.3%,
O=C1c2ccccc2C2=Nc3ccccc3SC(c3ccc(Cl)cc3)C12 (stereo unspecified),,2.66 µM (active)
O=C1Nc2ccccc2C12Nc1ccccc1-c1nc3ccccc3n12 (stereo unspecified),,6.68 µM (active)

SMILES,"activity change, negative = inhibition",Potency
O=C(c1cccc(Cl)c1)N1CCC(c2nc3c(nnn3Cc3ccc(F)cc3F)c(=O)[nH]2)CC1,,5.96 µM (active)
COc1cccc(NC(=O)Nc2cccc(C(=O)O)c2)c1,27.9%,
CN1CCN(c2ccc(-c3noc([C@@H]4CCCN4C4CCCCC4)n3)cn2)CC1,,19.3 µM (active)
COc1ccc(OCCn2cc(C(=O)c3ccco3)c3ccccc32)cc1,,2.11 µM (active)
Cc1ccc(C)c(-c2cc3c(=O)n(CCNC(=O)c4cccc(N(C)C)c4)ccn3n2)c1,0.608%,
CCCN1CCC2(CCN(C(=O)c3cccc(Cl)c3)CC2)Oc2ccccc21,-10.4%,
COc1ccc2nc(C)cc(Nc3ccc(Cl)c(Cl)c3)c2c1,,2.66 µM (active)
c1ccc(-c2ccc3ncc(Nc4cccnc4)n3n2)cc1,,4.85 µM (active)
N#Cc1ccc(CN2CC[C@@H]3C(=O)NCCCCCCN(Cc4ccncc4)[C@@H]3C2)cc1,,10.6 µM (active)
COc1ccc(Cl)cc1NC(=O)c1cc(C)nc2c1c(C)nn2-c1ccccc1,-0.338%,
CC1(C)Cc2c(c(N3CCOCC3)nc3snc(Br)c23)CO1,,0.299 µM (active)
CCC1Oc2ccc(NC(=O)COC)cc2CN(Cc2ccc(F)cc2)C1=O (stereo unspecified),-29.7%,
CCOC(=O)C1=C(c2ccccc2)N=c2s/c(=C\c3cc(OC)c(OC)c(OC)c3)c(=O)n2C1c1cccs1 (stereo unspecified),,5.96 µM (active)
CC1=C[C@@H](CNC(=O)COc2ccccc2)[C@H](C(C)C)C[C@H]1Cc1nnc(-c2cncn2C)o1,,13.3 µM (active)
Oc1ccc(CN2CCCCC2)nc1-c1ccccc1,,0.531 µM (active)
COc1ccc(-c2cc(C(F)(F)F)nc(SCCC(=O)Nc3cc(C)ccc3O)n2)cc1,,1.88 µM (active)
CCOC(=O)c1cccc(NC(=O)C2=C(C)C(=O)OC23CCCCC3)c1,1.2%,
COc1ccc2ncc3c(-c4ccc(C)c(C)c4)nn(CC(=O)NC4CCCCC4)c3c2c1,31%,
CC(C)c1nc2c(c(-c3ccc(O)cc3)n1)CCN(Cc1ccc(OC(F)(F)F)cc1)CC2,,2.99 µM (active)
Cn1cc(-c2ccccc2Oc2ccccc2)c2nc(CN3CCOCC3)cn2c1=O,-9.15% [at 43.1 µM],
Cc1ccc(Cl)cc1N1CCN(Cc2cc3c(cc2O)CCC3)CC1,,0.188 µM (active)
COc1ccc(C2=C(Nc3ccccc3)c3ccccc3C2=O)cc1,,9.44 µM (active)
CC(=O)c1cccc(NC(=O)[C@H]2O[C@@H]3OC(C)(C)O[C@@H]3[C@H]3OC(C)(C)O[C@H]32)c1,16.4%,

SMILES,"activity change, negative = inhibition",Potency
COC(=O)c1ccc2nc(C)cc(Nc3ccc(O)cc3)c2c1,,9.44 µM (active)
Cc1ccc2nc(-c3sc4nc(C)ccc4c3N)[nH]c2c1,-26.6%,
Cc1ncc2n1C(=O)N(C1CCN(Cc3ccnn3C)CC1)C2,41.7% [at 43.1 µM],
COc1ccc(-c2nc3scc(CCNC(=O)c4cccc(Br)c4)n3n2)cc1,24.6%,
O=C(CCc1cc2ccccc2[nH]c1=O)N1CCCCC1,-6.44%,
Cc1cc(C)c(CNC(=O)c2cc(-c3ccnn3C)cc3c2OCCN3C(C)C)c(=O)[nH]1,,15.3 µM (active)
CC(=O)Nc1cccc(C(=O)NC2CCCN(c3cc(-c4ccc(Cl)cc4)[nH]n3)C2)c1 (stereo unspecified),-18.7%,
Cc1ccc(-n2nc3n(c2=O)CCN(C(=O)c2cccc(Cl)c2)C3)cc1,67.3%,
CC(=O)Nc1ccc(NC(=O)Cn2ccn3nc4c(c3c2=O)CCCCC4)cc1,38.6%,
CCc1ccc(CNC(=O)C2CCN(c3cc(C(F)(F)F)nc(C)n3)CC2)cc1,0.317%,
Oc1c(CN2CCCCC2)cc(COCc2ccccc2)c2cccnc12,,8.41 µM (active)
O=C(CN1CCN(C(=O)c2ccco2)CC1)Nc1cc(C(F)(F)F)ccc1Cl,,7.5 µM (active)
O=C(c1ccccc1-c1ncc[nH]1)N1CC[C@@H](c2ccc3c(c2)OCO3)[C@H](O)C1,12.5%,
COc1cccc(C(=O)N2CCc3nc(C4CC4)nc(-c4ccc(Cl)cc4)c3C2)c1,-28.7%,
Cc1ccc(C)c(NC2=C(c3ccc(C(F)(F)F)cc3)C(=O)c3ccccc32)c1,,4.73 µM (active)
COc1ccc2nc(C)cc(NCc3cccc(C(F)(F)F)c3)c2c1,,2.11 µM (active)
COc1ccc(-c2nn(-c3ccc(F)cc3)c(OC(C)=O)c2-c2ccc(NC(C)=O)cc2)cc1OC,,15 µM (active)
CCC(C)NC(=O)N1CC(Oc2ccc(-c3noc(C4CCOCC4)n3)cc2)C1 (stereo unspecified),-7.58%,
O=C(NCC1CCCCC1)c1cc2ccccc2cc1O,,9.44 µM (active)
CC(=O)N1CCN([C@H]2[C@@H]3OC[C@@H](O3)[C@@H](NC(=O)Nc3ccccc3)[C@@H]2O)CC1,7.1% [at 43.1 µM],
CC(C)Oc1ccc(C(CCNCc2ccc(O)cc2)c2ccccc2)cc1 (stereo unspecified),,0.668 µM (active)
Cc1sc2nc(-c3ccccn3)[nH]c(=O)c2c1-c1ccccc1,,13.3 µM (active)

# Reference: PubChem BioAssay AID1347416 (National Center for Advancing Translational Sciences (NCATS), 2020)
